This passage reports outcome results from PubChem BioAssay (NCATS).

Structures are written as SMILES. The source made the active and inactive calls. The call rests on the fitted dose curve; in most records, active means well fitted curve in the direction sought with a large enough effect; inactive means no such curve, though single readings can be large or run the other way.

The target of the assay is Alpha-galactosidase A (Homo sapiens) (UniProt P06280). Kind of assay: Counterscreen for Glucocerebrosidase Inhibitors: qHTS Assay for Human alpha-Galactosidase at pH 4.5 (AID 992). The settings on record: purified enzyme, fluorogenic substrate; series mostly up to 76.9 µM. The text has this: NIH Chemical Genomics Center [NCGC]
Sequence of Alpha-galactosidase A (Homo sapiens) (P06280 whole entry, looked up): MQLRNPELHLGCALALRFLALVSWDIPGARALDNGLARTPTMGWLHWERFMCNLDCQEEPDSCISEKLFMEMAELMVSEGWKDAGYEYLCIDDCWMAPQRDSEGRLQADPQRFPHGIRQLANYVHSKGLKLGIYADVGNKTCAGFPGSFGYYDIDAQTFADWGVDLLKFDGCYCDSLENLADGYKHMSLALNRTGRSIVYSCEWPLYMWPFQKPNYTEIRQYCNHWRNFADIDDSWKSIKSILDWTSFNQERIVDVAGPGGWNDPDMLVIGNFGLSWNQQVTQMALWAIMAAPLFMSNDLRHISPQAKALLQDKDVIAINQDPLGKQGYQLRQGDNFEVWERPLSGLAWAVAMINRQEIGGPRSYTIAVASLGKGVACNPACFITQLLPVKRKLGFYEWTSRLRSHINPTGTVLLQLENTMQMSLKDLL
NIH Molecular Libraries Screening Centers Network [MLSCN]
PI Name: Zheng, Wei [NIH]
Alpha-galactosidase is a homodimeric glycoprotein that hydrolyzes the terminal alpha-galactosyl moieties from glycolipids and glycoproteins. Deficiency of this enzyme results in Fabry Disease with progressive accumulation of globotriaosylceramide and other glycosphingolipids in vascular endothelial cells that causes renal failure, myocardial infarction and stroke, and premature death in patients. It has reported that the improper folding and trafficking of alpha-galactosidase resulted from the genetic mutations may account for a significant numbers of Fabry patients. […] We optimized this alpha-galactosidase assay in 1536-well plate format for identifying the novel small molecule inhibitors with the structures other than the sugar analogs in order to develop the new pharmacological chaperones.
NCGC Assay Protocol Summary:
This is a fluorogenic enzyme assay with 4-Methylumbelliferyl alpha-D-galactopyranoside as the substrate and human […] as the enzyme preparation. Upon the hydrolysis of this fluorogenic substrate, the resulting product, […]. 4-Methyllumbelliferone, can be excited at 365 nm and emits at 440 nm which can be detected by a standard fluorescence plate reader. Data were normalized to the controls for basal activity (without enzyme) and 100% activity (with enzyme). In the AC50 values were determined from concentration-response data modeled with the standard Hill equation.
Assay buffer: 50 mM citric acid, 0.005% Tween-20, pH 4.5. (pH 4.5 is an optimal condition for this enzyme assay)
1536-well assay protocol for the human alpha-galactosidase:
(1) Add 2 ul/well of enzyme (2 nM final)
(2) Add 23 nL compounds in DMSO solution. The final titration was 0.7 nM to 77 uM.
(3) Add 1 ul of substrate (80 uM final)
(4) Incubate at room temperature for 20 min.
(5) Add 2 ul stop solution (1M NaOH and 1M Glycine mixture, pH 10)
(6) Detect the assay plate in a ViewLux plate reader (PerkinElmer) with Ex=365 nm and Em=440nm.
Keywords: Alpha-galactosidase, Fabry Disease, pharmacological chaperone, chaperone therapy, high throughput screening, alpha-galactosidase inhibitor, MLSMR, MLSCN, NIH Roadmap, qHTS and NCGC
In general terms: A counterscreen serves to expose hits that act by an unwanted route or on another target.
`Clc1nccc2c1ccc1ccccc12`: the outcome was inactive.
As for `N[C@@H](CS(=O)O)C(=O)O`, the call was inactive.
Next, `CCCC(=O)NCCc1c2n(c3ccc(OC)cc13)CCCc1ccccc1-2`: “inactive”.
With `CCCc1c(OCCCOc2ccc(OCC(=O)O)cc2)ccc(C(C)=O)c1O` the entry was “inactive”; with `N=C(N)SCCc1cnc[nH]1`, “inactive”.
As to `COC(=O)[C@H](NC(=O)c1cc(-c2ccccc2)nc2ccccc12)c1ccccc1`, the compound was called inactive.
Regarding `CCCCOC(=O)NS(=O)(=O)c1sc(CC(C)C)cc1-c1ccc(Cn2c(CC)nc3c(C)cc(C)nc32)cc1`, the result was inactive.
With `N[C@@H](Cc1c[nH]c2ccccc12)C(=O)O` the entry was “inactive”.
`COc1cc(CC(=O)O)ccc1O`: the call was inactive.
Consider `Cc1nc2c(OCc3ccccc3)cccn2c1CC#N`, for which the compound was classed as inactive.
Next, `CCCn1c(=O)c2c(ncn2C)n(CCC)c1=O`: “inactive”; `COc1cc(CNC(=O)CCCCCCC(C)C)ccc1O`: “inactive”.
Consider `NC(N)=[N+]1CCc2ccccc2C1`, for which the compound was called inactive.
As to `COc1ccccc1N1CCN(CCCNc2c(C)c(=O)n(C)c(=O)n2C)CC1`, the compound was classed as inactive.
Turning to `CCCc1c(-c2ccc(O)cc2)nn(-c2ccc(O)cc2)c1-c1ccc(O)cc1`, the compound was called inactive.
For the compound `Cc1nc(N=Nc2ccc(C(=O)O)cc2)c(COP(=O)(O)O)c(C=O)c1O`, the compound was classed as inactive.
With `COc1ccc(CCN(C)CCc2ccc(OC)c(OC)c2)cc1OC` the entry was “inactive”; with `Nc1ncnc2c1c(-c1ccc(Oc3ccccc3)cc1)cn2C1CCCC1`, “inactive”.
On to `COc1ccc(C(=O)NCc2cccnc2)cc1C(=O)NCc1cccnc1`, for which the outcome was inactive.
In the case of `CCN(CC)CCOC(=O)c1cc(Cl)c(N)cc1OC`, the compound was called inactive.
Next, `O=c1onc2cnc3ccccc3n12`: “inactive”; `NC(N)=NC(N)=Nc1cccc(Cl)c1`: “inactive”.
As for `CNC(=O)c1cc2c(cn1)[nH]c1ccccc12`, the outcome was inactive.
For the compound `CCN1C(=O)C=CC1=O`, the compound was called inactive.
As to `NCCCCN`, the compound was classed as inactive.
For `CC[C@H](NC(=O)c1c(C)c(-c2ccccc2)nc2ccccc12)c1ccccc1`, the call was inactive.
Next, `Fc1ccc(CN(C2=NCCN2)c2c(Cl)cccc2Cl)cc1`: “inactive”; `O=C(O)C1=CCCN(CCON=C(c2ccccc2)c2ccccc2)C1`: “inactive”; `COc1ccc(NC(=O)c2ccc(-c3ccc(-c4noc(C)n4)cc3C)cc2)cc1N1CCN(C)CC1`: “inactive”.
With `CN[C@H](CC(=O)O)C(=O)O` the entry was “inactive”.
Consider `CN(C)S(=O)(=O)c1ccc2c(c1)/C(=C/c1cc3c([nH]1)CCCC3)C(=O)N2`, for which the result was inactive.
Consider `O=C1NC(=O)c2cc(Nc3ccccc3)c(Nc3ccccc3)cc21`, for which the outcome was inactive.
Next, `O=C(O)/C(=C/c1c(C(=O)O)[nH]c2cc(Cl)cc(Cl)c12)c1ccccc1`: “inactive”.
Consider `Nc1ccc(-c2nc3ccc(-c4nc5ccc(N)cc5[nH]4)cc3[nH]2)cc1`, for which the outcome was inactive.
As to `CC(C)NC[C@H](O)COc1ccc(CC(N)=O)cc1`, the outcome was inactive.
As for `COc1cc(/C=C(\C#N)C(=O)c2ccc(O)c(O)c2)cc(I)c1O`, the outcome was inactive.
Next, `CCn1c(=O)[nH]c2cc(Cl)c(Cl)cc21`: “inactive”.
Next, `CN1CCN(c2nc3cc(C(F)(F)F)ccc3n3cccc23)CC1`: “inactive”.
For `N=C(N)c1ccccc1`, the compound was called inactive.
Take `NS(=O)(=O)c1cccc2c1c([N+](=O)[O-])cc1nc(O)c(O)nc12`: the compound was classed as inactive.
